# Test results published in the supplement of paper PMC8728848.
# The entries come from a sample that favours the strongest signals as a whole.
# B1: Siglec-F (Mus musculus), Q920G3 (protein)
# chain: MRWAWLLPLLWAGCLATDGYSLSVTGSVTVQEGLCVFVACQVQYPNSKGPVFGYWFREGANIFSGSPVATNDPQRSVLKEAQGRFYLMGKENSHNCSLDIRDAQKIDTGTYFFRLDGSVKYSFQKSMLSVLVIALTEVPNIQVTSTLVSGNSTKLLCSVPWACEQGTPPIFSWMSSALTSLGHRTTLSSELNLTPRPQDNGTNLTCQVNLPGTGVTVERTQQLSVIYAPQKMTIRVSWGDDTGTKVLQSGASLQIQEGESLSLVCMADSNPPAVLSWERPTQKPFQLSTPAELQLPRAELEDQGKYICQAQNSQGAQTASVSLSIRSLLQLLGPSCSFEGQGLHCSCSSRAWPAPSLRWRLGEGVLEGNSSNGSFTVKSSSAGQWANSSLILSMEFSSNHRLSCEAWSDNRVQRATILLVSGPKVSQAGKSETSRGTVLGAIWGAGLMALLAVCLCLIFFTVKVLRKKSALKVAATKGNHLAKNPASTINSASITSSNIALGYPIQGHLNEPGSQTQKEQPPLATVPDTQKDEPELHYASLSFQGPMPPKPQNTEAMKSVYTEIKIHKC
# Experiments:
# Assay in all cases: glycan array binding signal (z-score within array); higher = stronger binding
# Conditions in all cases: glycan notation: IUPAC condensed, linker removed
# [1] = molecular target: Fuc(a1-2)Gal(b1-3)[Fuc(a1-4)]GlcNAc
# How it was run: (§1)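 From the Consortium for Functional Glycomics database, 3228 arrays were curated, keeping only those whose protein sequence was available. Binding is given as a within-array Z-score averaged across arrays sharing a protein sequence and across linkers. Negative Z-scores can be read as non-binding.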
# [2] = molecular target: Fuc(a1-2)Gal(b1-3)[Fuc(a1-4)]GlcNAc(b1-2)Man(a1-3)[Fuc(a1-2)Gal(b1-3)[Fuc(a1-4)]GlcNAc(b1-2)Man(a1-6)]Man(b1-4)GlcNAc(b1-4)GlcNAc
# How it was run: as §1
# [3] = molecular target: Fuc(a1-2)Gal(b1-3)[Fuc(a1-4)]GlcNAc(b1-3)[Fuc(a1-3)[Gal(b1-4)]GlcNAc(b1-6)]Gal(b1-4)Glc
# How it was run: as §1
# [4] = molecular target: Fuc(a1-2)Gal6S(b1-4)Glc
# How it was run: as §1
# [5] = molecular target: Fuc(a1-2)[Gal(a1-3)]Gal(b1-3)GlcNAc
# How it was run: as §1
# [6] = molecular target: Fuc(a1-2)[GalNAc(a1-3)]Gal(b1-3)GalNAc(a1-3)[Fuc(a1-2)]Gal(b1-4)GlcNAc
# How it was run: as §1
# [7] = molecular target: Fuc(a1-2)[GalNAc(a1-3)]Gal(b1-3)GlcNAc(b1-3)GalNAc
# How it was run: as §1
# [8] = molecular target: Fuc(a1-2)[GalNAc(a1-3)]Gal(b1-3)GlcNAc(b1-6)GalNAc
# How it was run: as §1
# [9] = molecular target: Fuc(a1-2)[GalNAc(a1-3)]Gal(b1-4)GlcNAc(b1-2)Man(a1-3)[Fuc(a1-2)[GalNAc(a1-3)]Gal(b1-4)GlcNAc(b1-2)Man(a1-6)]Man(b1-4)GlcNAc(b1-4)GlcNAc
# How it was run: as §1
# [10] = molecular target: Fuc(a1-3)[Gal(b1-4)]GlcNAc
# How it was run: as §1
# [11] = molecular target: Fuc(a1-3)[Gal(b1-4)]GlcNAc(b1-3)Gal(b1-4)[Fuc(a1-3)]GlcNAc(b1-3)Gal(b1-4)[Fuc(a1-3)]GlcNAc
# How it was run: as §1
# [12] = molecular target: Fuc(a1-3)[Gal(b1-4)]GlcNAc(b1-4)Gal(b1-4)[Fuc(a1-3)]GlcNAc(b1-4)Gal(b1-4)[Fuc(a1-3)]GlcNAc
# How it was run: as §1
# [13] = molecular target: Fuc(a1-3)[Gal3S(b1-4)]Glc
# How it was run: as §1
# [14] = molecular target: Gal(a1-3)Gal(b1-4)GlcNAc(b1-6)GalNAc
# How it was run: as §1
# [15] = molecular target: Gal(a1-3)Gal(b1-4)[Fuc(a1-3)]GlcNAc
# How it was run: as §1
# [16] = molecular target: Gal(a1-4)Gal(b1-3)GlcNAc(b1-2)Man(a1-3)[Gal(a1-4)Gal(b1-3)GlcNAc(b1-2)Man(a1-6)]Man(b1-4)GlcNAc(b1-4)GlcNAc
# How it was run: as §1
# [17] = molecular target: Gal(b1-3)GalNAc(b1-4)[Neu5Ac(a2-3)]Gal(b1-4)Glc
# How it was run: as §1
# [18] = molecular target: Gal(b1-3)[Neu5Ac(a2-6)]GlcNAc(b1-6)Gal(b1-4)Glc
# How it was run: as §1
# [19] = molecular target: Gal(b1-4)GlcNAc(b1-2)Man(a1-3)[Gal(b1-4)GlcNAc(b1-2)Man(a1-6)][Gal(b1-4)GlcNAc(b1-4)]Man(b1-4)GlcNAc(b1-4)[Fuc(a1-6)]GlcNAc
# How it was run: as §1
# [20] = molecular target: Gal(b1-4)GlcNAc(b1-2)Man(a1-3)[Man(a1-6)]Man(b1-4)GlcNAc(b1-4)GlcNAc
# How it was run: as §1
# [21] = molecular target: Gal(b1-4)GlcNAc(b1-2)Man(a1-6)[GlcNAc(b1-2)Man(a1-3)]Man(b1-4)GlcNAc(b1-4)GlcNAc
# How it was run: as §1
# [22] = molecular target: Gal(b1-4)GlcNAc(b1-2)[Gal(b1-4)GlcNAc(b1-4)]Man(a1-3)[Gal(b1-4)GlcNAc(b1-2)[Gal(b1-4)GlcNAc(b1-6)]Man(a1-6)]Man(b1-4)GlcNAc(b1-4)GlcNAc
# How it was run: as §1
# [23] = molecular target: Gal(b1-4)GlcNAc(b1-3)Gal(b1-4)GlcNAc
# How it was run: as §1
# [24] = molecular target: Gal(b1-4)GlcNAc6P
# How it was run: as §1
# [25] = molecular target: Gal3S(b1-3)GlcNAc
# How it was run: as §1
# [26] = molecular target: Gal3S(b1-4)[Fuc(a1-3)]Glc6S
# How it was run: as §1
# [27] = molecular target: Gal3S6S(b1-4)GlcNAc6S
# How it was run: as §1
binder,measurement,setting,value
B1,glycan array binding signal (z-score),[1],-0.132
same,glycan array binding signal (z-score),[2],-0.079
same,glycan array binding signal (z-score),[3],-0.122
same,glycan array binding signal (z-score),[4],-0.123
same,glycan array binding signal (z-score),[5],-0.115
same,glycan array binding signal (z-score),[6],-0.104
same,glycan array binding signal (z-score),[7],-0.094
same,glycan array binding signal (z-score),[8],-0.114
same,glycan array binding signal (z-score),[9],-0.049
same,glycan array binding signal (z-score),[10],-0.117
same,glycan array binding signal (z-score),[11],-0.115
same,glycan array binding signal (z-score),[12],-0.121
same,glycan array binding signal (z-score),[13],-0.146
same,glycan array binding signal (z-score),[14],-0.146
same,glycan array binding signal (z-score),[15],-0.123
same,glycan array binding signal (z-score),[16],0.083
same,glycan array binding signal (z-score),[17],-0.109
same,glycan array binding signal (z-score),[18],-0.091
same,glycan array binding signal (z-score),[19],-0.095
same,glycan array binding signal (z-score),[20],0.022
same,glycan array binding signal (z-score),[21],-0.13
same,glycan array binding signal (z-score),[22],-0.127
same,glycan array binding signal (z-score),[23],-0.096
same,glycan array binding signal (z-score),[24],-0.111
same,glycan array binding signal (z-score),[25],-0.108
same,glycan array binding signal (z-score),[26],0.156
same,glycan array binding signal (z-score),[27],-0.104
